ELG1 genotox: inducers of genotoxicity in HEK293T ELG1-luciferase cells; HEK293T ELG1-luciferase reporter, luminescence, 16 h; Potency, µM (top dose mostly 46 µM), actives largely listed as activators; actives 1.3% (n = 330,000); AID 504466; also: nearly all actives have a fitted effect of over 60% in size
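Luminescence read-out: rising ELG1-luciferase signal, reflecting elevated ELG1 protein under genetic stress, flags genotoxic compounds. Cells were treated for 16 hr at 37 °C before ONE-Glo detection.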
ELG1 repair inh: ELG1-dependent DNA repair inhibition | AID 504467 | Potency, µM (highest dose often 46.1 µM), actives largely listed as inhibitors | actives 2.3% (n = 330,000) | HEK293T ELG1-luciferase reporter, luminescence, 16 h; DNA damage induced by 5-fluorouridine; also: nearly all actives have a fitted effect of over 55% in size
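In this reporter screen, reduction of luminescence relative to DMSO vehicle indicated activity. Compounds and 5-fluorouridine were added together to 2,000 cells per well, incubated for 16 hr at 37 °C, then developed with ONE-Glo.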
NPC1 promoter act: activates the NPC1 promoter. Huh7 NPC1 promoter luciferase reporter, 24 h. Potency, µM (doses to about 9.22 µM), most hits filed as activators. actives 2.4% (n = 320,000). AID 485313; also: nearly all actives have a fitted effect of over 60% in size
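Compounds in DMSO were transferred onto Huh7 NPC1-luciferase reporter cells pre-incubated 2 h; after 24 h at 37 °C, Amplite reagent was dispensed and luminescence recorded 10 min later.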
FLuc counter: counter-screen for miR-21 project: firefly luciferase inhibitors or activators; P08659; purified FLuc, Km substrates, luminescence inhibition; Potency, µM (top dose mostly 57.5 µM), most hits filed as inhibitors; actives 6.9% (n = 360,000); also: nearly all actives have a fitted effect of over 55% in size
Target sequence (P08659 whole entry, looked up): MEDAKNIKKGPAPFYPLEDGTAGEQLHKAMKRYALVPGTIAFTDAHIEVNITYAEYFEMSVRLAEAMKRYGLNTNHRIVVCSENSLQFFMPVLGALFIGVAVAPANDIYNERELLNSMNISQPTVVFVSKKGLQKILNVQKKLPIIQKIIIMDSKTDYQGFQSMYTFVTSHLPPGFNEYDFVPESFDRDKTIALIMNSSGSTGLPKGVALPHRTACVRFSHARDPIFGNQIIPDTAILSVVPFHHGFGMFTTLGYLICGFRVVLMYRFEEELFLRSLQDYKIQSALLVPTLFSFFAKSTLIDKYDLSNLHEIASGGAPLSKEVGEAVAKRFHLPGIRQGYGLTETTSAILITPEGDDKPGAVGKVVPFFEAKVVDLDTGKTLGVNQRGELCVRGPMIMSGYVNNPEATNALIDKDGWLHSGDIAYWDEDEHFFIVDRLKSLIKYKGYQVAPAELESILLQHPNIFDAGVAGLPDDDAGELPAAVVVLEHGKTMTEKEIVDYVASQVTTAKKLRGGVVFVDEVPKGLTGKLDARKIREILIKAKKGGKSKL
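Biochemical qHTS of compounds, final roughly 60 µM downward over six points, against 10 nM purified firefly luciferase using Km concentrations of substrates (10 uM D-luciferin, 10 uM ATP) in Tris acetate pH 7.5 buffer; luminescence output.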
Rab9 prom act: Rab9 promoter activation | Potency, µM (highest dose often 9.22 µM), usual class: activators | Huh7 Rab9 promoter-luciferase reporter, luminescence, 24 h | AID 485297 | actives 2.8% (n = 320,000); also: nearly all actives have a fitted effect of over 60% in size
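Huh7 cells stably carrying Rab9 promoter–luciferase reporter, plated 1500 cells/well, compound added after 2 h and incubated 24 h at 37 °C; luciferase luminescence then read after 10 min with detection reagent.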
SMN2 splice up: enhancers of SMN2 splice variant expression | HEK293 SMN2-luciferase splicing reporter, luminescence, 30-36 h | Potency, µM (doses to about 46.1 µM), usual class: activators | actives 2.8% (n = 210,000); also: nearly all actives have a fitted effect of over 55% in size
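HEK293 cells carry an SMN2 minigene-luciferase reporter in which exon 7 inclusion puts luciferase in frame. Cells were seeded at 2000 cells/well, attached for 10-12 hours, then exposed to compounds for 30-36 hours at 37C before ONE-Glo luminescence.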
Hits are given with their value; 0 = inactive; ? = inconclusive; - = no result shown; [ ] = another dose, or the depositor's remark. Rows were chosen to be rich in hits. Some 9.3% of all compounds tested hit in one or more screens of this group. Calls follow the shape of the dose curve; as a rule, active = well fitted curve in the direction sought with a large enough effect; inconclusive = small, poorly fitted or top-dose-only effect, or another doubt; inactive = no such curve, though single readings can be large; an effect the other way counts as inactive or inconclusive.

SMILES | ELG1 genotox | ELG1 repair inh | NPC1 promoter act | FLuc counter | Rab9 prom act | SMN2 splice up
CC(C)C(=O)NNC(=O)c1csc(-c2cccs2)n1 | 0 | 0 | 0 | 0 | 0 | -
Cc1ccc2c(COC(=O)c3ccccc3Cl)cc(=O)oc2c1 | 15µM | ? | ? | 0.85µM | 0 | -
Cc1ccc(C(=O)Nc2nnc(SCC(=O)N3CCCc4ccccc43)s2)cc1 | ? | ? | ? | 0.15µM | 0.32µM | ?
Nc1nc(N2CCN(c3ccc(F)cc3)CC2)n[nH]1 | 0 | 0 | 0 | 0 | 0 | 0
COCCN(CCOC)Cc1c(O)ccc2c1O/C(=C\c1ccc(C)o1)C2=O | 0 | 0 | 0 | ? | 0 | -
CC1=NN(C(N)=S)C(=O)C1N=Nc1ccc(S(N)(=O)=O)cc1 (configuration not stated) | 0 | 0 | 0 | 19µM | 0 | -
COc1cc(OC)cc(C(=O)Nc2nnc(-c3cccnc3)o2)c1 | 0 | ? | 0 | 0 | 0 | 0
CCc1cc(-c2n[nH]c(C)c2-c2nc3ccccc3s2)c(O)cc1OCC(=O)NN | 0 | 0 | 0 | 0 | 0 | 0
CC#CCCCC(=O)Nc1ccc(C(=O)O)cc1 | 0 | ? | 0 | 0 | 0 | 0
CC1CCc2c(sc3ncnc(NCc4cccnc4)c23)C1 (configuration not stated) | 0 | 0 | 0 | 26.9µM | 0 | 0
CN(C)S(=O)(=O)c1ccc(C(=O)OCC2CC2(Cl)Cl)cc1 (configuration not stated) | 0 | 0 | 0 | 0 | 0 | -
COc1ccc(-c2cc3ccc(OCC(C)=O)cc3oc2=O)cc1OC | ? | ? | 4µM | 15µM | 2µM | -
c1ccc(-c2csc(N3CCCCCC3)n2)cc1 | 18µM | ? | 0 | 15µM | 0 | ?
CCCNC(=O)C(=O)NCC(c1ccc2c(c1)OCO2)N1CCOCC1 (configuration not stated) | - | - | - | 0 | - | -
O=C(O)C1CC(=O)N(c2ccc(OCc3ccc(Cl)cc3Cl)cc2)C1 (configuration not stated) | 0 | 0 | 0 | 17µM | 0 | 0
COc1ccc(/C=N/NC(=O)c2cc(-c3ccc4c(c3)OCO4)n[nH]2)cc1OC | 0 | 15µM | 0 | ? | 0 | 0
C/C(=N\Nc1cccc2cccnc12)c1ccc(C)cc1 | ? | ? | ? | 2.7µM | ? | 16µM
CC(=O)c1c(C)nc(-c2ccc(Cl)cc2)nc1N=CN(C)C | 9.2µM | ? | 4µM | ? | 2.8µM | 11µM
O=C(Cn1cnc2c(cnn2-c2ccccc2)c1=O)N1CCCc2ccccc21 | 0 | 20.6µM | 0 | 0 | 0 | 0
CCS(=O)(=O)N1Cc2ccccc2CC1C(=O)Nc1ncc(C)s1 (configuration not stated) | ? | ? | 0 | ? | ? | 12.6µM
C/C(N)=C(/C#N)C(=O)CSc1ccccc1F | ? | ? | ? | ? | 3.55µM | ?
COc1ccc(S(=O)(=O)Cc2ccc(C(=O)N3CCN(c4cccc(C)c4C)CC3)o2)cc1 | 0 | 16µM | 0 | 0 | 0 | 0
O=C(O)c1cccc(-c2ccc3c(c2)OCO3)c1 | 0 | 0 | 0 | ? | 0 | -
CSc1nsc(N/N=C/c2ccc3c(c2)OCO3)c1C#N | ? | ? | 2.5µM | 1.7µM | 0.79µM | 5.6µM
CN(C(=O)COC(=O)c1ccc(Cl)c(S(=O)(=O)N2CCCCC2)c1)C1(C#N)CCCCC1 | 0 | 0 | 0 | 0 | 0 | -
SMILES | ELG1 genotox | ELG1 repair inh | NPC1 promoter act | FLuc counter | Rab9 prom act | SMN2 splice up
Cc1cc(C)nc(NC(=O)NC(=O)c2ccccc2)n1 | 0 | 0 | 0 | 0 | 0 | -
O=C(NCc1cccs1)C(=O)NCC(c1ccco1)N1CCN(c2ccccc2F)CC1 (configuration not stated) | 0 | 18µM | 0 | 0 | 0 | 0
O=C(CS(=O)(=O)c1cn(CC(=O)N2CCOCC2)c2ccccc12)NCc1ccc(F)cc1 | 0 | 0 | 0 | 0 | 0 | -
CC1CCCC(NC(=O)NC(=O)CCl)C1C (configuration not stated) | 0 | 20.6µM | 0 | 0 | 0 | 0
COc1ccc(-c2csc(Nc3ccc(S(N)(=O)=O)cc3)n2)cc1 | 0 | 16µM | 0 | ? | 0 | 0
CCC1CCc2nc3sc(C(=O)Nc4ccc(F)cc4F)c(N)c3cc2C1 (configuration not stated) | - | - | - | 0 | - | 0
Cc1ccc(NC(=O)CC2CCCC2)c(Br)c1 | ? | ? | ? | 15µM | ? | -
Cc1ccc(S(=O)(=O)N2CCOC2CNC(=O)C(=O)NCc2ccccc2)cc1 (configuration not stated) | 0 | 0 | 0 | 0 | 0 | -
COc1ccc(CNC(=O)CN2CCN(S(=O)(=O)c3cc(Br)ccc3Br)CC2)cc1OC | 0 | 0 | 0 | 0 | 0 | -
Cc1nc(-c2ccc([N+](=O)[O-])cc2)nc2[nH]ccc(=O)c12 | ? | ? | 1.12µM | 5.36µM | 1.12µM | -
CCCCOC(=O)c1ccc(OC(=O)c2cccnc2)cc1 | 0 | ? | 0 | ? | 0 | 0
Cc1ccc(C)c(N2CCN(CCCNC(=O)Cn3c(-c4cccs4)cc4ccccc43)CC2)c1 | - | - | - | 0 | - | -
Cc1cccc(-c2nsc(SCC(=O)Nc3cc(C)on3)n2)c1 | 0 | ? | 0 | 0 | 0 | 0
N#Cc1c(NC(=O)CSc2nc(N)cc(=O)[nH]2)sc2c1CCCCCC2 | 0 | ? | 0 | 0 | 0 | 0
Cc1cc(/C=C2\SC(=S)NC2=O)c(C)n1-c1ccc(O)cc1 | ? | ? | 1.78µM | 0.849µM | 1.78µM | -
COc1ccc(OC(=O)c2cccc([N+](=O)[O-])c2)c(C(=O)/C=C/c2cccs2)c1 | ? | ? | 0 | 0 | 0 | 0

Bioassay records from PubChem BioAssay.
